Results filed as inconclusive are left out. Unmarked numbers belong to inactive results. The call rests on the fitted dose curve; in most records, active means well fitted curve in the direction sought with a large enough effect; inconclusive means small, poorly fitted or top-dose-only effect, or another doubt; inactive means no such curve, though single readings can be large or run the other way.
experiment: Cytometric Cell-Based qHTS for Inhibitors of the mTORC1 Signaling Pathway in MEF (Tsc2-/-, p53-/-) Cells (AID 2660); conditions: mTORC1 pathway cytometry; series mostly up to 38.3 µM; activity change, negative = inhibition: at the top concentration;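 further: Tsc2 and p53 null MEFs carrying empty vector with compound for 24 h; percent of cells above a phospho-rpS6 to PI ratio cutoff in each well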
Source text: NIH Molecular Libraries Probe Production Centers Network [MLPCN]
NIH Chemical Genomics Center [NCGC]
Assay Submitter (PI): Blenis, John; Hoffman, Greg; Harvard University
NCGC Assay Overview: The mammalian target of rapamycin (mTOR) is an intracellular serine/threonine kinase Aberrant regulation of mTOR signaling plays a causative role in a number of human diseases, including cancer, benign tumors such as lymphangioleiomyomatosis (LAM) and Tuberous Sclerosis Complex (TSC), and metabolic diseases such as diabetes and obesity. This project aims to identify inhibitors of ribosomal protein S6 (rpS6) phosphorylation. The phosphorylation of rpS6 is a key event downstream of mTOR activation. The assay uses a phospho-specific antibody of phospho-rpS6 to detect inhibitors of mTOR activation. Mutations in the Tsc1 and Tsc2 genes are the underlying genetic lesions responsible for TSC, causing constitutive activation of the mTORC1 pathway and leading to profound effects on cell metabolism. Aberrant metabolism in cancer has recently received significant attention as a target to develop therapeutic agents in the treatment of cancer.1 As Tsc2-/- cells have lost the ability to respond to energy and growth factor deprivation, these cells are unable to properly down regulate cellular biosynthetic processes in response to metabolic stress, and are thus extremely sensitive to glucose deprivation-induced death.2 A central goal of this project is to explore the unique cell survival and metabolic properties of cells with Tsc1 or Tsc2 by screening for compounds that selectively target the Tsc2-/- MEFs by screening both Tsc2-/- and WT MEF cell lines. We hope to better understand these aspects of TSC physiology in order to exploit them for therapeutic benefit.
NCGC Acumen Assay Protocol Summary:
For quantitative high throughput analysis of mTORC1 signaling, we developed a cell-based assay for immuno-fluorescence based detection of rpS6 phosphorylation on the Acumen Explorer that will be used a platform for the primary small molecule screen. Mouse embryonic fibroblasts (MEFs) are cultured in 1536-well plates using DMEM + 10% FBS. Twenty-four hrs after plating, test compounds (solubilized in DMSO) are delivered and incubated with the cells for 24 hrs at 37 degree Celsius. Following the incubation, media with compound is aspirated and the cells are fixed in 4% paraformaldehyde (PFA) containing PBS + 0.2% TX-100. Next, PFA is aspirated, cells are washed two times with PBS plus 0.2% TX-100 and the cells are blocked for 1 hr at room temperature (blocking buffer: LiCOR Blocking Buffer plus 0.2% TX-100). This is followed by aspiration and staining with Alexa-488 conjugated-phospho-rpS6 Ser235/236 antibody for 2 hours at room temperature (Cell Signaling Technology # 4803, 1:50 dilution in blocking buffer). Cells are washed two times with PBS plus 0.2% TX-100, and stained with 10 uM propidium iodide (PI) for 20-25 minutes for cell number measurement (1:500 dilution of Hoescht staining is also added for IN Cell imaging). The plates are scanned on the Acumen Explorer laser scanning instrument (TTP Labtech) using the 488nm laser for simultaneous excitation of the Alexa-488 and PI. The fluorescence emission from the Alexa-488 conjugated rpS6 phospho-235/236 antibody staining is selected using a […] band pass filter. Fluorescence emission from the PI stain is selected using a 575-640 nm band pass filter. The normalized phospho-S6 staining is calculated as the ratio of the integrated Alexa 488 intensity divided by the integrated PI intensity for the single concentration rapamycin control (7.5 nM) and DMSO columns. […] Inhibition of the pathway is defined based on the normalized phospho-S6 intensity in rapamycin treated cells. […]

| Compound | activity change, negative = inhibition [%] |
| --- | --- |
| FC(F)(F)c1ccccc1-n1ccnc1 | -15.2 |
| CCCN(CCC)C(=O)C(CCC(=O)O)NC(=O)c1ccccc1 (stereo not given) | -2.77 |
| CN1CCN(C2=Nc3ccccc3Oc3ccc(Cl)cc32)CC1 | -27.3 |
| NC(=O)c1cn(Cc2c(F)cccc2F)nn1 | -1.12 |
| CC(N=C(NC#N)Nc1ccncc1)C(C)(C)C (stereo not given) | -5.95 |
| Cc1ccc(Cl)c(Nc2ccccc2C(=O)O)c1Cl | 10.4 |
| CNCCC(Oc1ccccc1OC)c1ccccc1 (stereo not given) | 2.91 |
| COc1ccc(CN(CCN(C)C)c2ccccn2)cc1 | 5.71 |
| CC[N+](C)(C)c1cccc(O)c1 | -0.665 |
| CCCCCCCC/C=C\CCCCCCCC(=O)NCc1ccc(O)c(OC)c1 | 4.78 |
| C[C@]12CCC(=O)C=C1CC[C@@H]1[C@@H]2C(=O)C[C@@]2(C)[C@H]1CC[C@]2(O)C(=O)CO | -10.5 |
| CN(C)CCN(Cc1cccs1)c1ccccn1 | 7.48 |
| O=C(CCCN1CCC(O)(c2cccc(C(F)(F)F)c2)CC1)c1ccc(F)cc1 | -2.72 |
| CCN(CC)CCOCCOC(=O)C1(c2ccccc2)CCCC1 | 2.1 |
| COCCc1ccc(OCC(O)CNC(C)C)cc1 (stereo not given) | -0.993 |
| CCCCCN(CCCCC)C(=O)C(CCC(=O)O)NC(=O)c1ccc(Cl)c(Cl)c1 (stereo not given) | -2.02 |
| Cc1cc(C)c(/C=C2\C(=O)Nc3ccccc32)[nH]1 | -9.94 |
| COc1ccc2c(c1OC)C(=O)O[C@@H]2[C@H]1c2c(cc3c(c2OC)OCO3)CCN1C | 3.89 |
| NC1=NCC2c3ccccc3Cc3ccccc3N12 (stereo not given) | -2.88 |
| CCCN1C[C@H](CSC)C[C@@H]2c3cccc4[nH]cc(c34)C[C@H]21 | 5.35 |

| Compound | activity change, negative = inhibition [%] |
| --- | --- |
| C[C@@H](O)[C@H]1C(=O)N2C(C(=O)O)=C(SCCN=CN)C[C@H]12 | -17 |
| CN(C)CC/C=C1\c2ccccc2COc2ccccc21 | 1.51 |
| CN=C(NC#N)NCCSCc1nc[nH]c1C | 8.77 |
| O=c1[nH]c(=O)n([C@H]2C[C@H](O)[C@@H](CO)O2)cc1Br | 0.674 |
| CC(=O)Oc1cc(C(C)C)c(OCCN(C)C)cc1C | -1.61 |
| COc1ccc([C@@H]2Sc3ccccc3N(CCN(C)C)C(=O)[C@@H]2OC(C)=O)cc1 | 1.16 |
| Cc1ccc(/C(=C\CN2CCCC2)c2ccccn2)cc1 | -1.34 |
| CN(C(=O)CCCOc1ccc2[nH]c(=O)ccc2c1)C1CCCCC1 | 3.82 |
| CO[C@@]1(NC(=O)CSCC#N)C(=O)N2C(C(=O)O)=C(CSc3nnnn3C)CS[C@@H]21 | 6.9 |
| COc1cc(C(=O)OCCCN2CCCN(CCCOC(=O)c3cc(OC)c(OC)c(OC)c3)CC2)cc(OC)c1OC | -14 |
| CC1=NS(=O)(=O)c2cc(Cl)ccc2N1 | 4.95 |
| CCn1cc(C(=O)O)c(=O)c2cc3c(cc21)OCO3 | -0.707 |
| CN(C)C/C=C(/c1ccc(Br)cc1)c1cccnc1 | 0.549 |
| CN(C)[C@@H]1C(=O)C(C(N)=O)=C(O)[C@@]2(O)C(=O)C3=C(O)c4c(O)ccc(Cl)c4[C@@H](O)[C@H]3C[C@@H]12 | -2.17 |
| C=CCc1ccccc1OCC(O)CNC(C)C (stereo not given) | 6.51 |
| CCCCNc1ccc(C(=O)OCCN(C)C)cc1 | -0.801 |
| CCCOc1ccccc1-c1nc2n[nH]nc2c(=O)[nH]1 | 3.01 |
| CC(=O)OCC1=C(C(=O)O)N2C(=O)[C@@H](NC(=O)Cc3cccs3)[C@H]2SC1 | 10.6 |
| COc1cc(Cc2cnc(N)nc2N)cc(OC)c1OC | 7.85 |
| COC(=O)[C@@H](N)Cc1ccc(O)c(O)c1 | 1.15 |

From PubChem BioAssay (NCATS)
